The values that follow come from PubChem BioAssay (NCATS).

Molecules are shown by their SMILES. Inconclusive results are not listed.

The first experiment in a line: qHTS Assay for Lipid Storage Modulators (AID 1519). The note with it: Drosophila S3 cells, BODIPY lipid droplet/cell ratio, laser cytometry; measured here: cell count channel max response; cells loaded with oleic acid. The gist of the method: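 Cells seeded at 5,000 per well were treated with compounds over a concentration series and loaded with oleic acid (400 uM, as added). Lipid droplet fluorescence (488 nm excitation, 500-530 nm channel) was read by laser-scanning cytometry and normalized to 20 uM Triacsin C.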
Regarding `Cc1ccccc1-c1cncnc1NCc1ccccc1`, the max response stood at 7.66%.
As to `CN(C)C(=O)c1ccc(-c2cc(NCc3cccnc3)ncn2)cc1`, the max response stood at 24.7%.
Regarding `Cc1noc(C)c1-c1cc(NCc2cccnc2)ncn1`, the max response amounted to 5.59%.
Same read-out and setting: the result for `CN(C)c1ncc2nc(-c3cc(F)cc(F)c3)c(=O)n(CCC#N)c2n1` reads 19.6%; that for `c1nc(NC2CCNCC2)c2cc(-c3ccoc3)ccc2n1`, 13.4%; that for `Fc1ccc(Nc2ncncc2-c2ccccc2C(F)(F)F)cc1`, 13%.
Turning to `COc1ccc(-c2nc3cnc(Oc4ccccc4)nc3n(CCC#N)c2=O)cc1`, the max response is -12.9%.
As to `COc1ccc(-c2nc3cnc(N4CCN(C)CC4)nc3n(Cc3cccs3)c2=O)cc1`, the max response was 17.6%.
On the same count and under the same terms, the same measure for `COc1ccc(-n2c(=O)c(-c3ccc(F)cc3)nc3cnc(N4CCOCC4)nc32)cc1`: 3.3%; for `Cc1noc(C)c1-c1nccc(N2CCOCC2)n1`: 6.28%.
Regarding `COc1ccccc1CCn1c(=O)c(-c2cccc(F)c2)nc2cncnc21`, the max response was found to be 18.2%.
Consider `COCCn1c(=O)cnc2cnc(Oc3ccc(OC)cc3)nc21`, for which the max response stood at 12.6%.
`O=c1c(-c2ccc(F)cc2)nc2cnc(Oc3ccccc3)nc2n1C1CC1`: the max response stood at 0.149%.
For `COc1ccc(Oc2ncc3nc(C)c(=O)n(C[C@H]4CCCO4)c3n2)cc1`, the max response was -3.75%.
Take `CCNc1ncc2nc(-c3cccs3)c(=O)n(C)c2n1`: the max response turned out to be 3.66%.
Take `COCCNc1nc(-c2ccccc2Cl)nc2ccccc12`: the max response is 2.91%.
As for `CN(C)c1ccc(-c2ccc3ncnc(N(C)C)c3c2)cc1`, the max response is 9.5%.
For `COCCn1c(=O)c(C)nc2cnc(N(C)C)nc21`, the max response stood at 17.2%.
As to `COCCNc1ncnc2ccc(-c3cccc(NS(C)(=O)=O)c3)cc12`, the max response was -7.37%.
In the case of `CC(=O)NCCNc1ncncc1-c1ccc(N(C)C)cc1`, the max response turned out to be 25.7%.
On the same count and under the same terms, the result for `COc1ccc(Oc2ncc3nc(-c4ccc(OC)cc4)c(=O)n(C)c3n2)cc1` reads -5.13%.
Turning to `CN1CCN(c2ncc3nc(-c4ccc(Cl)cc4)c(=O)n(-c4ccccc4)c3n2)CC1`, the max response was 13.9%.
Take `CN1CCN(c2ccnc(-c3ccoc3)n2)CC1`: the max response stood at 20.2%.
Regarding `Cc1ccccc1-c1nccc(NCc2cccs2)n1`, the max response is -2.46%.
For `Cc1cccc(CNc2cc(-c3c(C)noc3C)ncn2)c1`, the max response was 14.9%.
With `O=c1cnc2cnc(Oc3cccc(Cl)c3)nc2n1C[C@H]1CCCO1`, the max response came out at 22.7%.
Take `CS(=O)(=O)Nc1cccc(-c2ccc3ncnc(NC4CC4)c3c2)c1`: the max response was -8.29%.
On to `COc1ccc(-n2c(=O)cnc3cnc(N(C)C)nc32)cc1`, for which the max response was found to be 17.5%.
`COc1cccc(Nc2ncc3nc(C)c(=O)n(C4CC4)c3n2)c1`: the max response was -1.52%.
On to `COc1ccc2[nH]cc(CCNc3ncnc4ccc(-c5cccnc5)cc34)c2c1`, for which the max response was -7.3%.
Take `CC(=O)NCCNc1ncnc2ccc(-c3ccoc3)cc12`: the max response is -0.704%.
Turning to `CNc1ncnc2ccc(-c3ccccc3CN(C)C)cc12`, the max response amounted to 6.85%.
For `c1csc(CNc2ncnc3ccc(-c4ccoc4)cc23)c1`, the max response was 15.9%.
`COCCn1c(=O)c(C)nc2cnc(Oc3ccc(OC)cc3)nc21`: the max response worked out at 29.1%.
As for `c1cncc(CNc2ncncc2-c2cccnc2)c1`, the max response stood at 25.3%.
`CN(C)C(=O)c1ccc(-c2cc(Nc3ccccc3)ncn2)cc1`: the max response worked out at 33.4%.
Take `COCCNc1ncnc2ccc(-c3ccoc3)cc12`: the max response was found to be 6.14%.
For the compound `COc1cccc(Cn2c(=O)cnc3cncnc32)c1`, the max response was determined as 17.1%.
Still for that read-out and setting: the same measure for `CCNc1ncc2nc(-c3cn(C)c4ccccc34)c(=O)n(C)c2n1`: 19.5%; for `COc1ccc(-c2nc3cnc(Oc4cccc(Cl)c4)nc3n(C3CC3)c2=O)cc1`: -15.3%.

The experiment is the same for the next values; noted with them: Drosophila S3 cells, BODIPY lipid droplet/cell ratio, laser cytometry; measured here: lipid channel max response; cells loaded with oleic acid.
Regarding `Cc1ccccc1-c1cncnc1NCc1ccccc1`, the max response turned out to be 10.6%.
In the case of `CN(C)C(=O)c1ccc(-c2cc(NCc3cccnc3)ncn2)cc1`, the max response was 22.9%.
With `Cc1noc(C)c1-c1cc(NCc2cccnc2)ncn1`, the max response was 6.22%.
Same read-out and setting: the same measure for `CN(C)c1ncc2nc(-c3cc(F)cc(F)c3)c(=O)n(CCC#N)c2n1`: 21.3%.
With `c1nc(NC2CCNCC2)c2cc(-c3ccoc3)ccc2n1`, the max response worked out at 11.3%.
On the same count and under the same terms, the result for `Fc1ccc(Nc2ncncc2-c2ccccc2C(F)(F)F)cc1` reads 14.7%; that for `COc1ccc(-c2nc3cnc(Oc4ccccc4)nc3n(CCC#N)c2=O)cc1`, -14%.
For `COc1ccc(-c2nc3cnc(N4CCN(C)CC4)nc3n(Cc3cccs3)c2=O)cc1`, the max response amounted to 18%.
Turning to `COc1ccc(-n2c(=O)c(-c3ccc(F)cc3)nc3cnc(N4CCOCC4)nc32)cc1`, the max response was 4.35%.
For `Cc1noc(C)c1-c1nccc(N2CCOCC2)n1`, the max response was found to be 17%.
`COc1ccccc1CCn1c(=O)c(-c2cccc(F)c2)nc2cncnc21`: the max response turned out to be 19.8%.
As to `COCCn1c(=O)cnc2cnc(Oc3ccc(OC)cc3)nc21`, the max response stood at 10.8%.
On the same count and under the same terms, the same measure for `O=c1c(-c2ccc(F)cc2)nc2cnc(Oc3ccccc3)nc2n1C1CC1`: -1.57%; for `COc1ccc(Oc2ncc3nc(C)c(=O)n(C[C@H]4CCCO4)c3n2)cc1`: -4.08%; for `CCNc1ncc2nc(-c3cccs3)c(=O)n(C)c2n1`: -11.1%.
On the same count and under the same terms, the result for `COCCNc1nc(-c2ccccc2Cl)nc2ccccc12` reads 4.03%; that for `CN(C)c1ccc(-c2ccc3ncnc(N(C)C)c3c2)cc1`, 8.94%; that for `COCCn1c(=O)c(C)nc2cnc(N(C)C)nc21`, 22.8%.
Still for that read-out and setting: the result for `COCCNc1ncnc2ccc(-c3cccc(NS(C)(=O)=O)c3)cc12` reads -7.54%; that for `CC(=O)NCCNc1ncncc1-c1ccc(N(C)C)cc1`, 8.09%; that for `COc1ccc(Oc2ncc3nc(-c4ccc(OC)cc4)c(=O)n(C)c3n2)cc1`, -2.18%.
Regarding `CN1CCN(c2ncc3nc(-c4ccc(Cl)cc4)c(=O)n(-c4ccccc4)c3n2)CC1`, the max response is 16.4%.
As to `CN1CCN(c2ccnc(-c3ccoc3)n2)CC1`, the max response was 20.2%.
As to `Cc1ccccc1-c1nccc(NCc2cccs2)n1`, the max response worked out at 6%.
Regarding `Cc1cccc(CNc2cc(-c3c(C)noc3C)ncn2)c1`, the max response turned out to be 22%.
Turning to `O=c1cnc2cnc(Oc3cccc(Cl)c3)nc2n1C[C@H]1CCCO1`, the max response came to 29.8%.
For `CS(=O)(=O)Nc1cccc(-c2ccc3ncnc(NC4CC4)c3c2)c1`, the max response was -10.1%.
Turning to `COc1ccc(-n2c(=O)cnc3cnc(N(C)C)nc32)cc1`, the max response turned out to be 21.2%.
Regarding `COc1cccc(Nc2ncc3nc(C)c(=O)n(C4CC4)c3n2)c1`, the max response was -13.2%.
With `COc1ccc2[nH]cc(CCNc3ncnc4ccc(-c5cccnc5)cc34)c2c1`, the max response was -9.11%.
Regarding `CC(=O)NCCNc1ncnc2ccc(-c3ccoc3)cc12`, the max response is -3.36%.
Regarding `CNc1ncnc2ccc(-c3ccccc3CN(C)C)cc12`, the max response was found to be 10.7%.
For the compound `c1csc(CNc2ncnc3ccc(-c4ccoc4)cc23)c1`, the max response amounted to 14.7%.
Consider `COCCn1c(=O)c(C)nc2cnc(Oc3ccc(OC)cc3)nc21`, for which the max response is 27.3%.
The same measure, in the same setting: the result for `c1cncc(CNc2ncncc2-c2cccnc2)c1` reads 26.2%; that for `CN(C)C(=O)c1ccc(-c2cc(Nc3ccccc3)ncn2)cc1`, 40.6%; that for `COCCNc1ncnc2ccc(-c3ccoc3)cc12`, 3.39%.
On to `COc1cccc(Cn2c(=O)cnc3cncnc32)c1`, for which the max response was 17.8%.
The same measure, in the same setting: the same measure for `CCNc1ncc2nc(-c3cn(C)c4ccccc34)c(=O)n(C)c2n1`: 27.7%; for `COc1ccc(-c2nc3cnc(Oc4cccc(Cl)c4)nc3n(C3CC3)c2=O)cc1`: -19.7%.
